The campaign covered roughly 1,600 compounds. About 430 (27%) were called active. No stated cut-off is given here; in the data, active means inhibition above about 29%; inactive means the rest. The list is a sample of the results.
Each molecule was assayed against Melanocortin receptor 4 (Homo sapiens) (UniProt P32245) (assay: blockers of MC4R cAMP signaling – cell-based, TR-FRET, confirmation (AID 602195;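 further: 0% = agonist stimulated wells alone and 100% = agonist stimulated wells plus saturating reference antagonist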)). Settings: MC4R-expressing cells, MTII-stimulated cAMP, at 6.5 µM, active compounds read high.
Chain of Melanocortin receptor 4 (Homo sapiens) (P32245 whole entry, looked up): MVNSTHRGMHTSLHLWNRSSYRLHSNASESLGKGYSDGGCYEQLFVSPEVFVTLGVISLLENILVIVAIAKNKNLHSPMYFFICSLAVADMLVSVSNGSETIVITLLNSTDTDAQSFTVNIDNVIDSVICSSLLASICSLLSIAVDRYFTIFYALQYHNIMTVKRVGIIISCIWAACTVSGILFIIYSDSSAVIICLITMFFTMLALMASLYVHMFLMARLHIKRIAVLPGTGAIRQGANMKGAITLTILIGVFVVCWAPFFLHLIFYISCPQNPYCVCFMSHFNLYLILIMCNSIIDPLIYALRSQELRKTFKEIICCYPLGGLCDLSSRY

`CCOC(=O)c1c(-c2ccccc2)oc2cc(Br)c(O)c(C=O)c12` was tested. Which inhibition did it give?
The inhibition was 68.6% (active).

For `O=C(COC(=O)c1c2c(nc3ccccc13)CCCC2)c1ccc(Br)s1`, which inhibition is on record?
The inhibition was 13.6% (inactive).

Which inhibition does the source give for `COc1ccc(C(C[N+](=O)[O-])n2nc(C)cc2C)cc1` (configuration not stated) here?
Its inhibition is -13.7% (inactive).

With `CC(C)Oc1c(Br)cc(Br)cc1/C=N/NC(N)=S` as the molecule, how does the inhibition read?
The inhibition was 25.2% (inactive).

Which inhibition does the source give for `COc1ccc(CCNC(=O)COC(=O)c2cnc(Cl)c(Cl)c2)cc1` here?
Its inhibition is 36.7% (active).

`Cc1ccc(Sc2ccc(NC(=O)c3ccc(F)cc3)cc2C#N)cc1` was tested. Which inhibition did it give?
Its inhibition is 24.9% (inactive).

For `COC(=O)[C@H](Cc1ccccc1)NC(=O)[C@@H]1C[C@H]1[C@@H](NC(=O)OCc1ccccc1)c1ccccc1`, which inhibition is on record?
Its inhibition is 62.1% (active).

`COc1ccccc1N(CC(=O)N/N=C(\C)c1ccccc1O)S(=O)(=O)c1ccc(C)cc1` was tested. Which inhibition did it give?
The inhibition was 11.1% (inactive).

How did the inhibition turn out when `Cc1nc2ccccc2c(=O)n1NC(=O)c1ccc(Cl)c([N+](=O)[O-])c1` was run?
The inhibition was 44.2% (active).

How did the inhibition turn out when `CCCCOC(=O)CNc1nnc(SCC(=O)OCC)[nH]c1=O` was run?
The inhibition was 44.4% (active).

With `CCOC(=O)c1cc(C)nc(S(C)(=O)=O)c1C#N` as the molecule, how does the inhibition read?
Its inhibition is 29.6% (active).

For `O=C(Nc1nccs1)c1cc(S(=O)(=O)N2CCOCC2)c(Cl)cc1Cl`, which inhibition is on record?
Its inhibition is 38.2% (active).

With `COc1ccc(/C=N/OCC(=O)N(Cc2ccccc2)c2ccccc2C(=O)O)cc1` as the molecule, how does the inhibition read?
Its inhibition is 1.15% (inactive).

With `O=C1/C(=C\c2ccc([N+](=O)[O-])cc2)CS(=O)(=O)C/C1=C/c1ccc([N+](=O)[O-])cc1` as the molecule, how does the inhibition read?
Its inhibition is 31.9% (active).

For `Cc1ccc(C)c(S(=O)(=O)N2CCN(CC(=O)Nc3ccc([N+](=O)[O-])cc3)CC2)c1`, which inhibition is on record?
Its inhibition is -6.36% (inactive).

`O=C(c1ccc2c(c1)N(Cc1ccc(F)cc1)C(=O)c1ccccc1S2(=O)=O)N1CCN(c2ccccn2)CC1` was tested. Which inhibition did it give?
The inhibition was -2.23% (inactive).

Which inhibition does the source give for `Cc1ccc(S(=O)(=O)N(C)CC(=O)OCC(=O)Nc2ccccc2)cc1` here?
Its inhibition is 38.5% (active).

For `O=C(NCCc1c[nH]c2ccccc12)c1cccc(Br)c1`, which inhibition is on record?
The inhibition was 3.64% (inactive).

With `CC(C)Oc1ccc(/C=C(\NC(=O)/C=C/c2ccco2)C(=O)NCCc2nc3ccccc3[nH]2)cc1` as the molecule, how does the inhibition read?
The inhibition was -6.84% (inactive).

Which inhibition does the source give for `Cc1c(CCC(=O)O)c(=O)oc2cc(OCc3ccc(Br)cc3)ccc12` here?
Its inhibition is -0.06% (inactive).

How did the inhibition turn out when `Cc1ccc(OCC(=O)Nc2ccc(NC(=O)c3cccs3)cc2)c(C)c1` was run?
Its inhibition is -16.5% (inactive).

`Cc1cccc(OCC(O)Cn2c(N3CCCCC3)nc3c2c(=O)[nH]c(=O)n3C)c1` (configuration not stated) was tested. Which inhibition did it give?
Its inhibition is -4.42% (inactive).

How did the inhibition turn out when `COc1ccc(Cl)cc1-c1cc(C(=O)Nc2cc(OC)c(OC)c(OC)c2)[nH]n1` was run?
The inhibition was -21.1% (inactive).

With `C=Cn1c(C(=O)O)ccc1-c1ccc(OC)cc1` as the molecule, how does the inhibition read?
Its inhibition is -8.3% (inactive).

`CC1(C)Cc2ccccc2-c2[nH]c(=S)[nH]c(=O)c21` was tested. Which inhibition did it give?
Its inhibition is 36.1% (active).

For `O=C(Nc1ccc(F)c([N+](=O)[O-])c1)C1CC(=O)N(Cc2ccccc2)C1` (configuration not stated), which inhibition is on record?
Its inhibition is 42.5% (active).

`CN(CC(=O)NCCc1ccccn1)S(=O)(=O)c1ccc(Cl)cc1` was tested. Which inhibition did it give?
The inhibition was -19.7% (inactive).

With `COc1ccc2sc(-c3ccc(S(C)(=O)=O)cc3)c(-c3ccc(C(N)=O)cc3)c2c1` as the molecule, how does the inhibition read?
The inhibition was 27.4% (inactive).

`Cc1ccccc1-c1n[nH]c(=S)n1/N=C/c1ccc(-c2ccccc2Br)o1` was tested. Which inhibition did it give?
Its inhibition is 0.08% (inactive).

Which inhibition does the source give for `O=C(O)CCn1cc(/C=C/C(=O)c2ccc(Cl)cc2)c(-c2cccc(Br)c2)n1` here?
The inhibition was 13.2% (inactive).

For `Cc1ccc(-c2nnc(CN3CCN(C)CC3)o2)cc1`, which inhibition is on record?
Its inhibition is 7.87% (inactive).

`N#Cc1c(-c2cccs2)nc(SCC(=O)c2ccc(Br)cc2)[nH]c1=O` was tested. Which inhibition did it give?
Its inhibition is 19.2% (inactive).

For `CSc1nnc(NC(=O)c2nc(S(=O)(=O)Cc3ccc(C)cc3)ncc2Cl)s1`, which inhibition is on record?
Its inhibition is 48.5% (active).

With `CN(C)C(CNC(=O)CCCOc1ccccc1)c1ccco1` (configuration not stated) as the molecule, how does the inhibition read?
Its inhibition is -4.52% (inactive).

How did the inhibition turn out when `O=C(Nc1ccccc1Cl)/C(Cl)=C(\Cl)S(=O)c1ccccc1` (configuration not stated) was run?
The inhibition was -8.38% (inactive).

Which inhibition does the source give for `C#Cc1cc(N2CCN(C(=O)c3ccoc3)CC2)n2nc(-c3cccc(Cl)c3)cc2n1` here?
Its inhibition is 36.4% (active).

Which inhibition does the source give for `CCOC(=O)c1c(NC(=O)CCl)sc(C(=O)N(CC)CC)c1C` here?
The inhibition was 44.7% (active).

`O=C(OCC(=O)N1CCCCCC1)c1cnc(Cl)c(Cl)c1` was tested. Which inhibition did it give?
The inhibition was 35.9% (active).

How did the inhibition turn out when `Cc1nnc(N/N=C/C2CC=CCC2)[nH]c1=O` (configuration not stated) was run?
The inhibition was 2.83% (inactive).

How did the inhibition turn out when `COc1ccc(C(C)C)cc1S(=O)(=O)Nc1ncn[nH]1` was run?
Its inhibition is 5.25% (inactive).

`Cc1ccc(CSc2nnc(-c3cnccn3)n2C)cc1` was tested. Which inhibition did it give?
The inhibition was 10.6% (inactive).

Which inhibition does the source give for `Cc1ccc(NC(=O)COC(=O)CNC(=O)c2ccc(Cl)cc2Cl)cc1S(=O)(=O)N1CCOCC1` here?
Its inhibition is 13.7% (inactive).

How did the inhibition turn out when `COc1ccc(CCNC(=O)c2cnc(Cl)c(Cl)c2)cc1` was run?
Its inhibition is 35.6% (active).

How did the inhibition turn out when `Cc1ccc(NS(=O)(=O)c2ccc(C)c(NC(=O)COc3ccc4ccccc4c3)c2)c(C)c1` was run?
Its inhibition is 0.85% (inactive).

For `O=C(CSc1nc2ccc(Nc3nc(N4CCOCC4)nc(N4CCOCC4)n3)cc2s1)NCc1ccco1`, which inhibition is on record?
Its inhibition is -2.81% (inactive).

Which inhibition does the source give for `COc1ccc(-c2n[nH]c(C)c2-c2ccccc2OC)c(O)c1` here?
Its inhibition is 0.3% (inactive).

For `Cc1ccc(S(=O)(=O)N(C)CC(=O)OCC(=O)N2CC(=O)Nc3ccccc32)cc1`, which inhibition is on record?
Its inhibition is 16.8% (inactive).

For `COc1ccc(Oc2c(Cl)cnn(-c3ccccc3)c2=O)cc1`, which inhibition is on record?
The inhibition was 72.2% (active).

`CCOc1ccc(Nc2nc(Cl)nc(N3CCN(c4ccc(OC)cc4)CC3)n2)cc1` was tested. Which inhibition did it give?
Its inhibition is 33.7% (active).

How did the inhibition turn out when `COc1ccc2oc(N)c(C=O)c(=O)c2c1` was run?
Its inhibition is -15.9% (inactive).

With `CC(NS(=O)(=O)c1ccc(Br)cc1)C(=O)NCC1CCCO1` (configuration not stated) as the molecule, how does the inhibition read?
The inhibition was 0.92% (inactive).

How did the inhibition turn out when `O=S(=O)(NCc1ccco1)c1cnc(Cl)c(Cl)c1` was run?
The inhibition was 54.2% (active).

Which inhibition does the source give for `CC(C)(C)OC(=O)N1CCC(NC(=O)c2[nH]cnc2C(=O)N[C@@H](Cc2ccccc2)C(=O)OCc2ccccc2)CC1` here?
Its inhibition is 55.3% (active).

For `CCN(CC(=O)NCCCN1CCOCC1)S(=O)(=O)c1cc(Cl)ccc1Cl`, which inhibition is on record?
Its inhibition is -1% (inactive).

With `CCOC(=O)C(C)n1cnc2sc(C)c(C)c2c1=O` (configuration not stated) as the molecule, how does the inhibition read?
The inhibition was 5.44% (inactive).

With `Cc1c(Cl)cccc1NC(=O)[C@@]1(CC(=O)O)CC(/C=C/c2ccccc2)=NO1` as the molecule, how does the inhibition read?
Its inhibition is -4.9% (inactive).

Which inhibition does the source give for `CCCC(C(=O)n1nc(C)cc1C)C(NS(=O)(=O)c1ccc(C)cc1)c1ccccc1` (configuration not stated) here?
Its inhibition is 13.1% (inactive).

`CC(=O)Nc1ccc(Sc2ccccc2C(=O)N2CCCC2)cn1` was tested. Which inhibition did it give?
Its inhibition is -13.6% (inactive).

For `N#C/C=C1\Sc2ccccc2C(=O)N1CC(=O)N1CCN(S(=O)(=O)c2ccccc2)CC1`, which inhibition is on record?
The inhibition was 3.29% (inactive).

With `CC(=O)N1CCN(S(=O)(=O)c2c(F)cc(F)c(Cl)c2F)CC1` as the molecule, how does the inhibition read?
The inhibition was 45.1% (active).

With `O=C(NC1=CC(=O)c2ccccc2C1=O)c1ccccc1` as the molecule, how does the inhibition read?
Its inhibition is 15.8% (inactive).

With `O=C(COC(=O)[C@H](Cc1ccccc1)NC(=O)c1cccs1)Nc1cc(F)ccc1F` as the molecule, how does the inhibition read?
Its inhibition is 14.7% (inactive).

Which inhibition does the source give for `Cc1ccc(NC(=O)c2c(NC(=O)CCC(=O)O)sc3c2CCCCC3)cc1` here?
The inhibition was 1.41% (inactive).

For `COc1ccc(-c2nc3n(c(=O)c2C#N)CCS3)c(OC)c1`, which inhibition is on record?
The inhibition was -26.2% (inactive).

`COc1ccc(-n2nc(C(=O)Nc3cc(OC)c(OC)c(OC)c3)c3ccccc3c2=O)c(OC)c1` was tested. Which inhibition did it give?
Its inhibition is 3.92% (inactive).

With `COc1cccc(OC)c1C(=O)Nc1c(C(=O)N2CCN(c3ccccn3)CC2)oc2ccccc12` as the molecule, how does the inhibition read?
Its inhibition is -8.35% (inactive).

`O=C(COC(=O)Cn1cnc2ccccc2c1=O)NCC12CC3CC(CC(C3)C1)C2` was tested. Which inhibition did it give?
The inhibition was 30.5% (active).

For `CCOC(=O)CSc1nc(N2CCOCC2)c2c(c1C#N)CC(C(C)C)OC2` (configuration not stated), which inhibition is on record?
Its inhibition is 8.67% (inactive).

Which inhibition does the source give for `Cc1ccc(S(=O)(=O)CCC(=O)OCC(=O)N(C)Cc2ccccc2)cc1` here?
The inhibition was 7.91% (inactive).

For `CC1(C)C(c2cccs2)=[N+]([O-])C2(CCCCC2=O)N1O` (configuration not stated), which inhibition is on record?
Its inhibition is -17.8% (inactive).

`Cc1ccc(NC(=O)C(C)OC(=O)Cc2c[nH]c3ccccc23)cc1S(=O)(=O)N1CCOCC1` (configuration not stated) was tested. Which inhibition did it give?
Its inhibition is 5.56% (inactive).

With `COCCCNC(=O)/C(C#N)=C/c1c(N2CCCCCC2)nc2ccccn2c1=O` as the molecule, how does the inhibition read?
The inhibition was 11.9% (inactive).

Which inhibition does the source give for `O=C(Nc1nnc(Cc2ccc(Cl)cc2)s1)c1cccnc1` here?
Its inhibition is -6.82% (inactive).

With `COC(=O)c1sc(-c2ccc(C(C)(C)C)cc2)cc1NC(=O)/C=C/C(=O)O` as the molecule, how does the inhibition read?
The inhibition was -6.9% (inactive).

`O=C(NCC1CCN(Cc2ccccc2Cl)CC1)Nc1cccc(Cl)c1` was tested. Which inhibition did it give?
The inhibition was -1.08% (inactive).

For `O=C(Cn1nnc2ccccc2c1=O)Nc1cc(C(F)(F)F)ccc1N1CCOCC1`, which inhibition is on record?
The inhibition was -7.03% (inactive).

For `Cc1ccc(C(C(=O)NCC2CCCO2)N(C(=O)c2snc(C(N)=O)c2N)c2ccc(C(C)C)cc2)o1` (configuration not stated), which inhibition is on record?
The inhibition was 10.5% (inactive).
